Data published in PubChem BioAssay (Tox21).
Inconclusive results are not listed. Calls of active or inactive are those of the source. Unless noted, the call rests on the fitted dose curve; in most records, active means well fitted curve in the direction sought with a large enough effect in the repeat runs; inconclusive means weak or mixed curves; inactive means no such curve, though single readings can be large; an effect the other way counts as inactive or inconclusive.

Tests used:
[1] = qHTS assay to identify small molecule agonists of the vitamin D receptor (VDR) signaling pathway - cell viability counter screen (AID 743224); details: VDR-bla HEK293T viability, CellTiter-Glo luminescence, 16 h; series mostly up to 62.6 µM; further: nearly all actives have a fitted effect of over 50% in size; further: potency means the concentration at half of the fitted maximal effect; on activity change, negative = cytotoxicity: on the % scale 0 is the no-effect control and ±100 the full control effect
Method in brief: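 Compounds were pin-transferred onto VDR-bla cells plated 4 h earlier; following 16 h incubation at 37C, cell viability was quantified by CellTiter-Glo luminescence after 30 min at room temperature.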

[2] = qHTS assay to identify small molecule agonists of the endoplasmic reticulum stress response signaling pathway (AID 1159516; active means well fitted activation curve with a large enough effect in the signal ratio in the repeat runs, not every such curve was filed as active; the % refers to the signal ratio; further: potency means the concentration at half of the fitted maximal effect; on activation: on the % scale 0 is the no-effect control and ±100 the full control effect); details: ESRE-bla HeLa, ER stress beta-lactamase reporter, 5 h; series mostly up to 61 µM
Method in brief: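 Using a HeLa line with an ESRE-driven beta-lactamase gene, agonist activity was measured by FRET substrate fluorescence (460 and 530 nm emission) after cells were treated with compounds for 5 hr at 37 C and 5% CO2.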

[3] = qHTS assay to identify small molecule agonists of the endoplasmic reticulum stress response signaling pathway - cell viability counter screen (AID 1159517; calls by dose curve;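 further: HeLa cells carrying an ER stress response element beta-lactamase reporter; on the % scale 0 is the no-effect control and ±100 the full control effect; nearly all actives have a fitted effect of over 50% in size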); details: ESRE-bla HeLa viability, CellTiter-Glo luminescence, 5 h; series mostly up to 61 µM
Method in brief: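 ESRE-bla HeLa cells (1,500/well) were plated overnight at 37 C and exposed to compounds for 5 hr. After the 2 hr beta-lactamase substrate read, CellTiter-Glo went into the same wells, and luminescence was read after 30 min at room temperature.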

[4] = qHTS assay to identify small molecule antagonists of the retinoid-related orphan receptor gamma (ROR-gamma) signaling pathway - cell viability counter screen (AID 1159520); details: Tet-on RORgamma CHO cells viability, ATP luminescence, 16 h; series mostly up to 92.4 µM; further: nearly all actives have a fitted effect of over 50% in size; further: potency means the concentration at half of the fitted maximal effect; on activity, negative = cytotoxicity: on the % scale 0 is the no-effect control and ±100 the full control effect
Method in brief: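 Cytotoxicity was read from cellular ATP (CellTiter-Glo luminescence) after 16 hr at 37 C with 1 uM doxycycline induction. The inducer was added 2 hr after compound transfer to Tet-on ROR gamma CHO cells.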

[5] = target: Nuclear receptor ROR-gamma (Homo sapiens) (UniProt P51449); experiment: qHTS assay to identify small molecule antagonists of the retinoid-related orphan receptor gamma (ROR-gamma) signaling pathway (AID 1159521; further: nearly all actives have a fitted effect of over 50% in size; further: potency means the concentration at half of the fitted maximal effect); details: Tet-on RORgamma CHO cells, RORE-luciferase, 16 h; series mostly up to 92.4 µM
Method in brief: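 Screening format: cell-based luciferase reporter in CHO cells with doxycycline-inducible RORγ. Compound pre-exposure lasts 2 h, doxycycline is 1 uM final, induction runs 16 h at 37 C, and ONE-Glo luminescence is read.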

[6] = qHTS assay to identify small molecule agonists of the AP-1 signaling pathway - cell viability counter screen (AID 1159525; calls by dose curve; further: nearly all actives have a fitted effect of over 55% in size); details: ME-180 AP-1-bla cells viability, ATP luminescence, 5 h; series mostly up to 76.8 µM
Method in brief: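 Intracellular ATP by Cell Titer Glo luminescence (30 min, RT) in the same ME-180 AP-1-bla wells after the 5 h compound exposure at 37 °C. Normalised to tetra n-octyl ammonium bromide and DMSO controls.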

[7] = qHTS assay to identify small molecule antagonists of the vitamin D receptor (VDR) signaling pathway - cell viability counter screen (AID 743225); details: VDR-bla HEK293T viability, CellTiter-Glo luminescence, 16 h; series mostly up to 61 µM; further: nearly all actives have a fitted effect of over 50% in size; further: potency means the concentration at half of the fitted maximal effect; on viability change, negative = cytotoxic: on the % scale 0 is the no-effect control and ±100 the full control effect
Method in brief: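 In this counter screen, VDR-bla HEK 293T cells receive test compound plus 3 nM final calcitriol for 16 h at 37C. Room-temperature steps of 2 h with the beta-lactamase substrate, then 30 min with CellTiter-Glo, precede the luminescence read.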

[8] = qHTS assay to identify small molecule agonists of the AP-1 signaling pathway (AID 1159526; calls by dose curve; further: potency means the concentration at half of the fitted maximal effect); details: ME-180 (cervical carcinoma) AP-1-bla reporter, beta-lactamase FRET ratio, 5 h; series mostly up to 76.8 µM
[9] = qHTS assay to identify small molecule agonists of the RXR signaling pathway - cell viability counter screen (AID 1159529); details: RXR-alpha-bla HEK293T viability, CellTiter-Glo, 16 h; series mostly up to 76.8 µM; further: nearly all actives have a fitted effect of over 50% in size; further: potency means the concentration at half of the fitted maximal effect
Method in brief: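 Viability read-out for the RXR-alpha agonist qHTS: luminescent CellTiter-Glo signal after 30 min at RT. HEK 293T bla reporter cells, 2% charcoal-stripped FBS, 16 hr compound incubation; tetraoctyl ammonium bromide as cytotoxic control.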

[10] = target: Retinoic acid receptor RXR-alpha (Homo sapiens) (UniProt P19793); experiment: qHTS assay to identify small molecule agonists of the RXR signaling pathway (AID 1159527; calls by dose curve; further: on the % scale 0 is the no-effect control and ±100 the full control effect; nearly all actives have a fitted effect of over 35% in size); details: HEK293T RXRa-UAS-bla, beta-lactamase ratio, 16 h; series mostly up to 76.8 µM
Sequence of Retinoic acid receptor RXR-alpha (Homo sapiens) (P19793 whole entry, looked up): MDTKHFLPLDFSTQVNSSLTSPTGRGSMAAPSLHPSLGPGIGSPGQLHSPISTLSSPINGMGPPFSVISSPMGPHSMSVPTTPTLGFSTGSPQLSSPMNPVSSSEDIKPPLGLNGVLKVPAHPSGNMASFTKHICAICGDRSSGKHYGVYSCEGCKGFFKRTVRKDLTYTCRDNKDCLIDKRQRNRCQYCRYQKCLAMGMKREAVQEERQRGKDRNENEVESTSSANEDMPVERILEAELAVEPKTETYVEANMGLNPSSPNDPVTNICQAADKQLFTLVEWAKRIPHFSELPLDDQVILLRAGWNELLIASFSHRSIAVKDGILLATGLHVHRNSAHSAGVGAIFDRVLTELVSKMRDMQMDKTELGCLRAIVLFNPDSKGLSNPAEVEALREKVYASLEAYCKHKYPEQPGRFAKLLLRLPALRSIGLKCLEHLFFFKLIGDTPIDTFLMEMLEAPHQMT
Method in brief: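 Fluorescence ratio readout (460 vs 530 nm) from GeneBLAzer RXR-alpha HEK 293T cells after 16 hr compound treatment; cells seeded 5 hr beforehand in low-serum, charcoal-stripped medium.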

CC1CCCCN1CCCOC(=O)c1ccc(OC2CCCCC2)cc1 (stereo not given)
inactive: Potency [1] | Potency [2] | Potency [3] | Potency [4] | Potency [6]
active: Potency [5] 11.9 µM

COc1cccc(CCc2ccccc2OCC(CN(C)C)OC(=O)CCC(=O)O)c1 (stereo not given)
active: Potency [5] 7.5 µM
inactive: Potency [1] | Potency [7] | Potency [2] | Potency [3] | Potency [4] | Potency [6] | Potency [8] | Potency [9]

[O]=[Zr]
inactive: Potency [1] | Potency [7] | Potency [2] | Potency [3] | Potency [4] | Potency [6] | Potency [8] | Potency [10] | Potency [9]

CN(Cc1cc(Br)cc(Br)c1N)C1CCCCC1
active: Potency [1] 26.6 µM
inactive: Potency [2] | Potency [3] | Potency [4] | Potency [5]

c1cc2c3c(c1)ccc1cccc(c13)C2
inactive: Potency [2] | Potency [3] | Potency [4] | Potency [5] | Potency [6]
active: Potency [1] 56.1 µM

CCCN(CCc1cccs1)[C@H]1CCc2c(O)cccc2C1
inactive: Potency [7] | Potency [2] | Potency [3] | Potency [4] | Potency [5] | Potency [6] | Potency [10]

Cc1ccc(CCn2c3c(c4cc(Cl)ccc42)CN(C)CC3)cn1
inactive: Potency [1] | Potency [7] | Potency [2] | Potency [3] | Potency [4] | Potency [5] | Potency [6] | Potency [8]
active: Potency [9] 16.9 µM

N[C@@H](CSSC[C@H](N)C(=O)O)C(=O)O
inactive: activation [2] -7.2% [at 0.628 µM] | activity change, negative = cytotoxicity [3] 2.61% [at 0.628 µM] | activity, negative = cytotoxicity [4] 0.408% [at 0.349 µM] | activity change, negative = inhibition [5] -16.9% [at 0.35 µM] | viability change, negative = cytotoxic [6] 3.93% [at 0.29 µM] | activity change, negative = cytotoxicity [9] -20.1% [at 0.29 µM]

O=C1NCCN1CCN1CCC(c2cn(-c3ccc(F)cc3)c3ccc(Cl)cc23)CC1
active: Potency [1] 11.9 µM | Potency [7] 16.9 µM | Potency [5] 26.6 µM | Potency [9] 21.3 µM
inactive: Potency [2] | Potency [3] | Potency [4]

O=C(O)CCCCCCC(=O)O
inactive: Potency [1] | Potency [2] | Potency [3] | Potency [4] | Potency [5] | Potency [6] | Potency [8] | Potency [10] | Potency [9]

CC(=O)Oc1ccc(C2(c3ccc(OC(C)=O)cc3)C(=O)Nc3ccccc32)cc1
inactive: Potency [1] | Potency [2] | Potency [3] | Potency [4] | Potency [5] | Potency [9]

COC(=O)CC(C)CCC=C(C)C (stereo not given)
inactive: Potency [7] | Potency [2] | Potency [3] | Potency [4] | Potency [5] | Potency [6] | Potency [9]

CCCCCCCC/C=C/CCCOC(C)=O
inactive: Potency [7] | Potency [2] | Potency [3] | Potency [4] | Potency [5] | Potency [6] | Potency [8] | Potency [9]

CN(C)c1ccc(N=Nc2ccccc2C(=O)O)cc1
active: Potency [4] 13.7 µM | Potency [5] 12.2 µM
inactive: Potency [2] | Potency [3]

c1cc(OCC2CO2)cc(OCC2CO2)c1 (stereo not given)
inactive: Potency [7] | Potency [2] | Potency [3] | Potency [4] | Potency [6]
active: Potency [5] 48.2 µM | Potency [9] 48.6 µM

CCN(CC)CCSC(=O)C(c1ccccc1)c1ccccc1
inactive: Potency [1] | Potency [7] | Potency [2] | Potency [3] | Potency [4] | Potency [5] | Potency [6] | Potency [9]

O=C(c1ccccc1)c1cc(Cl)ccc1O
inactive: Potency [1] | Potency [7] | Potency [2] | Potency [3] | Potency [4] | Potency [5] | Potency [10]

CC1(C)C(=O)N(Br)C(=O)N1Br
inactive: Potency [1] | Potency [7] | Potency [2] | Potency [3] | Potency [4] | Potency [5] | Potency [6] | Potency [8] | Potency [9]

O=C1Nc2ccc(Cl)cc2[C@@](C#CC2CC2)(C(F)(F)F)O1
inactive: Potency [1] | Potency [2] | Potency [3] | Potency [5]
active: Potency [4] 29.8 µM

CN(C)CCCN1c2ccccc2Sc2ccc(C(F)(F)F)cc21
active: Potency [8] 16.9 µM
inactive: Potency [2] | Potency [3] | Potency [4] | Potency [6]

CCCCCCCC/C=C\CCCCCCCC(=O)NCc1ccc(O)c(OC)c1
inactive: Potency [2] | Potency [3] | Potency [4] | Potency [5] | Potency [6] | Potency [9]
active: Potency [7] 21.3 µM

C=CC(C)(CCC=C(C)C)OC(=O)/C=C/c1ccccc1 (stereo not given)
inactive: Potency [2] | Potency [3] | Potency [4] | Potency [5] | Potency [6]
active: Potency [1] 38.9 µM

CCN(CC)CCCN(c1ccccc1)C1Cc2ccccc2C1
inactive: Potency [2] | Potency [3] | Potency [4] | Potency [6]

CNC(=S)NN
active: Potency [5] 27.3 µM
inactive: Potency [2] | Potency [3] | Potency [4] | Potency [6]

O=C(O)Cc1ccc(OCCNC[C@H](O)c2ccccc2)cc1
inactive: Potency [2] | Potency [3] | Potency [4] | Potency [5] | Potency [6] | Potency [9]

CCC(C)(C)c1cc(O)c(C(C)(C)CC)cc1O
active: Potency [2] 3.89 µM | Potency [4] 24.3 µM | Potency [5] 24.3 µM
inactive: Potency [7] | Potency [3] | Potency [6] | Potency [8] | Potency [10]
